Bioassay records (PubChem)
Shown are actives, neighbours in structure and some others; about 12% of the full set was active somewhere.
JMJD2A Tudor inh – JMJD2A Tudor domain (human) inhibition | Potency, µM (highest dose often 114 µM), usual class: inhibitors | O75164 | hit rate 4.4% among 390,000 | AlphaScreen JMJD2A-Tudor / H3K4me3 peptide binding; also: nearly all actives have a fitted effect of over 50% in size
Sfp inh – Sfp phosphopantetheinyl transferase inhibition; Q9F4F7; Biochemical Sfp PPTase activity, qHTS; Potency, µM, most hits filed as inhibitors; hit rate 3.5% among 310,000; AID 1490;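 also: the enzyme is Sfp with the accession as filed and its product quenches rhodamine fluorescence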
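Buffer: 50 mM Hepes-Na pH 7.6, 10 mM MgCl2, 0.01% Nonidet P-40, 0.01% BSA. Enzyme 15 nM, pre-exposed to compound 15 min; substrates then added and fluorescence change tracked over 30 min.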
HP1b chromo inh – HP1-beta chromodomain-methylated histone interaction inhibition | P83916 | AlphaScreen HP1-beta / biotin-H3K9me3 peptide binding | Potency, µM (series often up to 114 µM), actives largely listed as inhibitors | hit rate 0.56% among 390,000 | AID 540317; also: nearly all actives have a fitted effect of over 70% in size
Target sequence (P83916 whole entry, looked up): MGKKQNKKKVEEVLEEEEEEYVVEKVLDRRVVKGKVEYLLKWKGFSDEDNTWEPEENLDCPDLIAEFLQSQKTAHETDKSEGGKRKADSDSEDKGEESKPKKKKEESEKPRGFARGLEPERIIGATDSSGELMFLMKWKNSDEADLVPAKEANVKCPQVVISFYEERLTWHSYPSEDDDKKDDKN
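Compound inhibition of the preformed complex between 50 nM HP1-beta and 50 nM biotinylated H3K9me3 peptide was read by AlphaScreen. Buffer was PBS pH 7.4 with 0.01% Tween-20. Incubations ran 30 min at room temperature, with 10 ug/mL donor/acceptor beads.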
L3MBTL1 inh – inhibitors of human L3MBTL1; Q9Y468; AlphaScreen L3MBTL1–H3K9me1 peptide binding; Potency, µM (top dose mostly 57.1 µM), actives largely listed as inhibitors; hit rate 0.66% among 230,000; also: nearly all actives have a fitted effect of over 60% in size
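Read-out is AlphaScreen signal from streptavidin donor and nickel chelate acceptor beads (10 ug/mL final each) bridging L3MBTL1 (50 nM) and biotinylated K9-monomethylated H3(1-15) peptide (75 nM), after 30 min compound exposure at room temperature.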
G9a block – inhibitors of human histone lysine methyltransferase G9a; G9a H3K9 monomethylation, AlphaScreen, 2 h; Potency, µM (series often up to 102 µM), actives largely listed as inhibitors; hit rate 8.8% among 350,000; also: nearly all actives have a fitted effect of over 75% in size
Target sequence (Q96KQ7 913-1193 limits assumed): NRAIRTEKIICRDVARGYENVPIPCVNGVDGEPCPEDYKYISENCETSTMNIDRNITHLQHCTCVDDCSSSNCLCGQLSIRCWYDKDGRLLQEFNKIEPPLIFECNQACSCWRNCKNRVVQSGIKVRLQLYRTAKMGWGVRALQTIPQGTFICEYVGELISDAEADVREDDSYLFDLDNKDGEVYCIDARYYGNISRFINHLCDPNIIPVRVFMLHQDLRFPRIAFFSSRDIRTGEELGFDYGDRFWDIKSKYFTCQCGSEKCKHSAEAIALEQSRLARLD
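G9a (20 nM) was preincubated 15 min with compound, then reacted 2 h at room temperature with 500 nM biotin-H3K9 peptide and 20 µM SAM. Monomethyl-H3K9 detected by AlphaScreen using anti-H3K9me1 antibody.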
BAZ2B block – blocks human BAZ2B. Q9UIF8. hit rate 4.4% among 360,000. AID 504333. Potency, µM (highest dose often 114 µM), most hits filed as inhibitors. AlphaScreen BAZ2B-H3K14Ac peptide displacement; also: nearly all actives have a fitted effect of over 60% in size
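Complex of BAZ2B and biotin-H3K14Ac (50 nM apiece) forms over 30 min at RT, then faces library compounds up to 110 uM for another 30 min; AlphaScreen beads added, 20 min dark incubation, luminescence read.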
A number is an active result; 0 = inactive; ? = inconclusive; - = no result shown; ! = not active in a repeat; [ ] = another dose, or the depositor's remark. Calls follow the shape of the dose curve; as a rule, active = well fitted curve in the direction sought with a large enough effect; inconclusive = small, poorly fitted or top-dose-only effect, or another doubt; inactive = no such curve, though single readings can be large; an effect the other way counts as inactive or inconclusive.

SMILES	JMJD2A Tudor inh	Sfp inh	HP1b chromo inh	L3MBTL1 inh	G9a block	BAZ2B block
CC(=O)C1=C(O)C=C(c2ccco2)CC1c1ccco1 (stereo unspecified)	0	0	0	0	?	56µM
CCCN1CCC(NC(=O)Nc2ccc(Br)cc2)CC1	0	0	0	0	35.5µM	0
Cc1oc(/C=N/NC(=O)CN(c2ccccc2Br)S(C)(=O)=O)cc1Br	?	0	0	0	71µM	?
CSc1nc2ncncc2[nH]1	0	-	0	-	-	-
N#C/C(=C\c1ccc(N2CCCC2)c([N+](=O)[O-])c1)c1nc2ccccc2[nH]1	0	0	0	0	-	?
Nc1ncnc2nc(SCC(=O)Nc3cccc(C(F)(F)F)c3)[nH]c12	0	0	0	-	35µM	0
Clc1ccc(Nc2ncnc3ccc(Br)cc23)cc1	0	0	0	0	0	0
CCOC(=O)COc1ccc2c(c1)c(C(C)=O)c(C)n2-c1ccc(OC)cc1	0	0	0	-	0	0
COC(=O)C1(CCSC)NC(c2ccccc2F)C2C(=O)N(c3ccc4c(c3)OCCO4)C(=O)C21 (stereo unspecified)	0	0	0	0	0	0
O=C(Nc1cccc(C(F)(F)F)c1)Nc1cc(Cl)ccc1C(=O)O	-	0	-	-	-	-
COc1ccc(C2C=C(c3ccc(F)cc3)NC(=S)N2)cc1OC (stereo unspecified)	0	0	?	0	45µM	?
COc1cc2c(cc1OC)C[N+](C)(C)CC2	50µM	?	0	0	0[12.7 µM]	0
Cc1c(C(=O)N(Cc2ccccc2F)C2CCS(=O)(=O)C2)oc2ccc(F)cc12 (stereo unspecified)	0	-	0	-	0	0
COc1ccc(NC(=O)CCS(=O)(=O)c2ccc3c(c2)n(C)c(=O)c(=O)n3C)cc1Cl	0	-	0	-	0	0
CCOc1ccccc1NC(=O)c1c(NCc2ccc(C)o2)sc2c1CCC(C)C2 (stereo unspecified)	0	-	0	-	0	0
Cc1ccc(NC(=O)C2CCN(S(=O)(=O)c3c(C)noc3C)CC2)c(C)c1	0	-	0	-	0	0
Cc1ccc(C)c(N2CCN(C(=O)CCc3nc(-c4ccc(F)cc4)no3)CC2)c1	0	-	0	0	-	-
COc1ccc(NC(=S)NNC(=O)c2nnn(-c3ccccc3)c2C)cc1	0	0	0	0	11µM	0
Cc1ccccc1NC(=O)c1cc2c(-c3ccccc3)nn(-c3ccccc3)c2s1	0	-	0	-	0	0
CCN(CC)C(=O)Cc1cc(C(=O)O)c2ccccc2n1	0	0	0	-	0	0
COc1cc2c(cc1OC)C(C)N(C(=O)c1cc3n(n1)C(C(F)(F)F)CC(c1ccco1)N3)CC2 (stereo unspecified)	?	40µM	0	0	18µM	?
CCOC(=O)C(NC(=O)CCl)(Nc1sc(C)c(CC)c1C#N)C(F)(F)F (stereo unspecified)	0	0	0	0	25µM	0
COc1cc(/C=N/n2c(-c3cc(C)[nH]n3)n[nH]c2=S)cc(OC)c1OC	1.4µM	32µM	0	0	2.5µM	0
CCOc1ccc2c(c1)nc(SCC(=O)c1cccs1)n2C	39.8µM	?	0	0	25.1µM	0
CCCn1c(=O)c2[nH]c(-c3ccc(S(=O)(=O)O)cc3)nc2n(CCC)c1=O	0	-	0	0	21.2µM!	0
SMILES	JMJD2A Tudor inh	Sfp inh	HP1b chromo inh	L3MBTL1 inh	G9a block	BAZ2B block
COc1ccc(S(=O)(=O)Nc2ccccc2C(=O)NCc2ccco2)cc1	0[11.4 µM]	0	0	0	14µM	?
COc1ccc(C)cc1NC(=O)CN(C)C1CCCCC1	0	0	0	-	0	0
COc1ccc(S(=O)(=O)NCC(c2ccco2)N2CCOCC2)cc1OC (stereo unspecified)	0	-	0	-	13µM	0
O=C(Cc1ccccc1F)OCC(=O)N1CCN(C(=O)c2ccco2)CC1	0	0	0	0	0	0
Cc1cccc(N2CCN(C(=O)c3cc4ccc5cccnc5c4[nH]3)CC2)c1C	?	-	0	-	?	0
CCCCCCCCCCCCCCCC[N+](C)(C)Cc1ccccc1	-	44.7µM	-	-	0[12.7 µM]	-
O=C(CN(c1ccc(Cl)cc1)S(=O)(=O)c1ccc(Cl)c([N+](=O)[O-])c1)NCCc1ccccc1	0	0	0	0	50µM	0
CCOC(=O)CSc1snnc1C	0	-	0	-	-	-
CN(Cc1cccc(Cl)c1Cl)C(=O)c1ccccc1SCC(=O)N1CCCC1	0	-	0	-	-	-
CC(C)Cn1c(-c2ccco2)csc1=Nc1cccnc1	0	?	0	0	45µM	32µM
Cc1ccc(C(=O)NNC(=O)c2ccccc2)cc1S(=O)(=O)N1CCCCC1	0	-	0	0	0[12.7 µM]	0
O=[N+]([O-])c1cccc(-c2cn(-c3ccccc3)c(=S)[nH]2)c1	0	0	0	-	1.6µM	0
COc1ccc(Cl)cc1N(CC(=O)N1CCCCCC1)S(C)(=O)=O	0	0	0	0	-	0
O=Nc1ccc(NOC(=O)c2ccccc2Br)cc1	0	0	0	0	0	?
CCOc1ccc(CNS(=O)(=O)c2ccc3c(c2)CCCN3C(C)=O)cc1OC	0	-	0	-	0	0
COc1cc(/C=N/NC(=O)/C(=C\c2ccc([N+](=O)[O-])cc2)NC(=O)c2ccccc2)cc(OC)c1O	?	0	0	-	45µM	0
Cc1ccc(C)n1-c1ccc(-c2nnco2)cc1	-	0	-	0	44.7µM	0
